The sample as a whole holds a higher share of hits than the screen did.
IL1B secr inh – blocks inflammasome-driven IL-1 beta release; THP-1 LPS/ATP IL-1B secretion, AlphaLISA, 16 h; stronger effect = lower value; activity change, % at 57.5 µM; 360,000 tested, 4.7% active; in the data active = activity change below about -50%; inconclusive = mostly about -30% to -49%
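Secreted IL-1B measured by AlphaLISA bead assay after 16 h compound exposure of THP-1 cells; compounds (final up to 57.5 uM) added 1 h before LPS (250 ng/mL) and ATP (1.25 mM) stimulation; lower signal means less secretion.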
TDP1 cell noCPT – qHTS for Inhibitors of human tyrosyl-DNA phosphodiesterase 1 (TDP1): qHTS in cells in absence of CPT | 420,000 tested, 15% active | AID 686978, 2013 | DT40 Tdp1-/- hTDP1 cells, no CPT, ATP luminescence, 48 h | Potency, µM (titrated, usually from 46.2 µM), hits mostly inhibitors; note: nearly all actives have a fitted effect of over 55% in size
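Chicken DT40 Tdp1-/- cells stably complemented with human TDP1 were seeded at 400 cells/well with DMSO in place of 20 nM camptothecin. After compound pinning, cells grew at least 48 hr at 37 °C; viability read by CellTiter-Glo luminescence.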
TDP1 cell CPT – DT40-hTDP1 cell growth loss with CPT; chicken DT40 Tdp1-/-;hTDP1 cells + 20 nM CPT, ATP luminescence, 48 h; Potency, µM (titrated, usually from 46.2 µM), most hits filed as inhibitors; 420,000 tested, 12% active; note: nearly all actives have a fitted effect of over 55% in size
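Chicken DT40 Tdp1-/- cells complemented with human TDP1, 400 cells/well, exposed to compounds plus 20 nM camptothecin for at least 48 h at 37 C; viability read as ATP content by CellTiter-Glo luminescence.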
HT1080NT lethal – kills 2HG-producing HT-1080-NT fibrosarcoma cells; HT-1080-NT fibrosarcoma viability, CellTiter-Glo ATP luminescence, 48 h; Potency, µM (series often up to 46.1 µM), actives largely listed as cytotoxic; 360,000 tested, 1.6% active;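 note: NT is the 2HG producing partner of a matched IDH1 knockdown line; nearly all actives have a fitted effect of over 55% in size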
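Compounds were tested in concentration-response format on HT-1080-NT cells for 48 hours at 37 degrees C. Cell viability came from CellTiter-Glo luminescence; curves were classified by r2, response magnitude and activity.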
ALOX12 inh – blocks human arachidonate 12S-lipoxygenase; Potency, µM (doses to about 108 µM), usual class: inhibitors; P18054; 580,000 tested, 1.1% active; purified 12hLO, xylenol orange hydroperoxide absorbance
Target sequence (P18054 whole entry, looked up): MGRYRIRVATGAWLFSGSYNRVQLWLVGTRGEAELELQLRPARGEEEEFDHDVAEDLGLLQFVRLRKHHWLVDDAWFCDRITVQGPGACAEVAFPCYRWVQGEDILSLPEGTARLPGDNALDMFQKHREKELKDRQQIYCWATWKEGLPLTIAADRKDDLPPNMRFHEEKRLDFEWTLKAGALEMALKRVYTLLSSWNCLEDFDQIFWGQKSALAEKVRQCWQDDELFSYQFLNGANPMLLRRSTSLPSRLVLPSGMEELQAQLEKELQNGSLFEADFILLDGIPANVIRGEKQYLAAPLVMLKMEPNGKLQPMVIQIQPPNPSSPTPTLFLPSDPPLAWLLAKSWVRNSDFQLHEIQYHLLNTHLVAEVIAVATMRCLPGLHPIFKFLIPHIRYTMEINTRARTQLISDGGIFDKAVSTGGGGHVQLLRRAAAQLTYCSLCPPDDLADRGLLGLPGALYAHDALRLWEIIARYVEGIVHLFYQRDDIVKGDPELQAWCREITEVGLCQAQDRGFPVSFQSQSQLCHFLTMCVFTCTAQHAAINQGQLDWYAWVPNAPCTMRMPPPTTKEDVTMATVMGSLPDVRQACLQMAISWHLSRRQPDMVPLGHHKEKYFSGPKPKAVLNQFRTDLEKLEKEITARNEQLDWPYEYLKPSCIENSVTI
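Purified human 12hLO at 150 nM in 25 mM Hepes, 0.01% Triton X-100, pH 7.0, preincubated 15 min at room temperature with compound. Reaction started with 40 uM arachidonic acid, 30 min at room temperature. Hydroperoxide measured by Fe-xylenol orange, 573/405 nm absorbance ratio.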
HT1080 IDH1KD tx – toxicity to HT-1080 IDH1 knockdown cells (counter line). HT-1080 IDH1 knockdown viability, ATP luminescence, 48 h. 360,000 tested, 2% active. AID 686971. Potency, µM (highest dose often 46.1 µM), hits mostly cytotoxic
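Knockdown cells (IDH1KD HT-1080) received compounds 2 h after plating at 750 cells/well and were kept 48 h at 37 °C in 5% FBS RPMI. A CellTiter-Glo luminescence read gave % activity for curve fitting.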
Numbers stand for hits; . = inactive; ? = inconclusive; / = not tested or not shown; [ ] = another dose, or the depositor's remark. Unless noted, calls come from the whole dose curve; as a rule, active = well fitted curve in the direction sought with a large enough effect; inconclusive = small, poorly fitted or top-dose-only effect, or another doubt; inactive = no such curve, though single readings can be large; an effect the other way counts as inactive or inconclusive.

SMILES	IL1B secr inh	TDP1 cell noCPT	TDP1 cell CPT	HT1080NT lethal	ALOX12 inh	HT1080 IDH1KD tx
CCN(CC)CCNC(=O)CCc1cc2cc(OC)ccc2[nH]c1=O	/	/	/	/	.	/
COCCCN(C(=O)c1ccco1)c1nc(-c2cc(OC)ccc2OC)cs1	.	?	?	?	.	.
CCc1cccc(NC(=O)N2CCC3(CC2)CC(=O)N(Cc2ccccc2)C3)c1	/	/	/	/	.	/
C=CCn1c(=O)/c(=C/c2ccc(F)cc2)s/c1=C(\C#N)c1nnc2n1CCCCC2	-67.1	16.4µM	23.1µM	.	.	.
COc1ccccc1Cc1c(-c2ccco2)nc2c(C)cc(Br)cn12	.	5.8µM	2.91µM	3.26µM	/	3.66µM
O=C(Nc1nc2cc3c(cc2s1)OCCO3)C1=COCCO1	-53	?	23µM	15µM	?	13µM
O=C(Cn1c(SCc2ccccc2F)nc2ccncc21)Nc1ccccc1C(F)(F)F	/	.	?	/	.	/
CC(OC(=O)c1cc(Br)ccc1O)C(=O)Nc1ccc(S(=O)(=O)N2CCCC2)cc1 (stereo unspecified)	?	16µM	?	?	.	?
COc1ccc(-c2cc(C(F)(F)F)c3c(N)c(C(=O)NCCSC)sc3n2)cc1	.	?	?	.	.	.
CN(C)C(=O)CN1CCN(C(C(=O)O)c2c[nH]c3ccc(NC(=O)c4ccccc4)cc23)CC1 (stereo unspecified)	/	/	/	/	.	/
CC(CN1c2ccccc2Sc2ccccc21)N(C)C (stereo unspecified)	?	?	?	.	?	.
Cc1ccc(N2CC(NC(=O)N3CCN(C(=O)c4ccco4)CC3)CC2=O)cc1 (stereo unspecified)	.	.	.	.	.	.
CN(CC12CC3CC(CC(C3)C1)C2)C(=O)CCc1ccccc1O	/	/	/	/	.	/
COc1ccc(-c2cn3c4ccccc4nc3n2CCCN2CCCCC2)cc1	/	/	/	/	.	/
COc1ccc(C(=O)Nc2ccc(O)c3ccccc23)cc1	.	25.9µM	?	.	?	?
O=C(CCc1nnn2c1CN(C(=O)c1ccccc1F)CC2)N1CCOCC1	/	/	/	/	.	/
COc1ccc(OC)c(Nc2nc(N)nc(CCl)n2)c1	-102	18µM	12µM	?	.	16µM
CC(=O)Nc1ccc(S(=O)(=O)N2CCN(CCc3ccccc3)CC2)cc1	.	.	.	.	.	.
CCC1(c2ccc(NC(=O)c3cc(OC)cc(OC)c3)cc2)CCC(=O)NC1=O (stereo unspecified)	/	/	/	/	.	/
Cc1nn(C)c(NC(=O)Nc2ccccc2)c1C1=CCCCC1	/	/	/	/	.	/
Cc1ccccc1NC(=O)c1c2c(nc3ccccc13)C(=O)N(C1CCCCC1)C2	/	21µM	?	/	.	/
O=C(CC1CCCC1)Nc1nc2ccccc2[nH]1	.	9.2µM	?	.	.	.
N#CCCn1cc(/C=N/NC(N)=S)c(-c2ccc(Br)cc2)n1	.	?	?	.	?	.
O=C(C1CCCN(S(=O)(=O)c2ccccc2)C1)N1CCCc2ccccc21 (stereo unspecified)	.	18.4µM	?	.	.	.
CC1(C(=O)NCc2cccc(Cl)c2)Cc2c(-c3ccccc3)ccnc2O1 (stereo unspecified)	.	8.2µM	16µM	.	.	?
SMILES	IL1B secr inh	TDP1 cell noCPT	TDP1 cell CPT	HT1080NT lethal	ALOX12 inh	HT1080 IDH1KD tx
CN(C(=O)COC(=O)c1ccc2c(=O)n3c(nc2c1)CCC3)C1CCS(=O)(=O)C1 (stereo unspecified)	-70	.	.	.	.	.
CCOc1ccc(S(=O)(=O)c2cn(Cc3ccccc3C)c3cc(OC)c(OC)cc3c2=O)cc1	/	/	/	/	.	/
O=C(CC1SC(=Nc2ccc(OC(F)F)cc2)N(CCN2CCOCC2)C1=O)Nc1ccc(F)cc1F (stereo unspecified)	-63	?	?	.	.	.
N#Cc1ccccc1Sc1ccccc1N	.	.	.	.	.	.
CC(=O)NC(CC(=O)OCC(=O)N1CCN(S(=O)(=O)c2ccc(C)cc2C)CC1)c1ccccc1 (stereo unspecified)	.	.	.	.	.	.
COc1ccc(/C(C)=N/NC2=NCCN2)cc1Cl	-74	.	.	.	.	.
c1ccc(-c2nc(-c3ccco3)cs2)nc1	.	16.4µM	14.6µM	.	?	.
Cc1cc(C(=O)NC2CCCC2)c2ccccc2n1	.	.	.	.	.	.
CCn1cc([N+](=O)[O-])c(C(=O)Nc2nc(-c3ccc(C)cc3)c(C)s2)n1	-55	.	.	.	.	?
COc1ccc2[nH]c(S(=O)Cc3ncc(C)c(OC)c3C)nc2n1 (stereo unspecified)	/	27µM	?	/	/	/
CCOc1ccc(-c2[nH]ncc2-c2ccccc2OC)c(O)c1	/	/	/	/	.	/
COC(=O)CNc1nc(C2CC2)nc2c1nnn2Cc1ccccc1Cl	.	.	.	.	.	.
COc1cc(NC(=O)c2cc(-c3cccc(O)c3)on2)cc(OC)c1OC	.	13µM	?	?	.	?
Cc1cc(N2CCN(C(C(=O)NC3CCCC3)C(C)(C)C)CC2)c2ccccc2n1 (stereo unspecified)	.	11.6µM	?	?	.	?
NC1=C(Cl)C(=O)c2ccc(S(N)(=O)=O)cc2C1=O	-98	0.46µM	0.41µM	8.2µM	.	6.5µM
CC(C)Sc1nc2sc3c(c2c2nnc(SCC(=O)NCc4ccco4)n12)CCCC3	.	18µM	?	.	?	.
CC(C)(C)C(C(=O)NC1CCCC1)N1CCN(c2ncccc2C#N)CC1 (stereo unspecified)	.	?	16.4µM	.	.	.
COc1cccc(-c2nc(N3CCCCC3)c3ccccc3n2)c1O	?	21µM	26µM	?	.	?
CCOC(=O)c1c(-c2ccccc2)oc2ccc(O)c(CN3CCN(C)CC3)c12	/	2.31µM	2.06µM	?	?	?
O=C1C(Cl)=C(N2CCCCC2)C(=O)N1c1ccccc1Cl	.	.	?	.	.	.
COc1ccc(NC(=O)c2n[nH]c3ccccc23)cc1NS(=O)(=O)c1ccc(F)cc1	/	/	/	/	.	/
CCN1C(=O)C(=O)c2cc(C)ccc21	.	5.8µM	4.6µM	.	.	.
CCCOc1ccc(C(=O)OC(C)C(N)=O)cc1OCC (stereo unspecified)	/	/	/	/	.	/
O=c1c([N+](=O)[O-])c(NC2CCCCC2)c2ccccc2n1-c1ccccc1	.	?	16µM	.	.	.
Cc1ccc(CNS(=O)(=O)c2ccc3c(c2)C(C)(C)C(=O)N3C)cc1	.	.	.	.	.	.
COc1ccc(-c2ccc(C(=O)Nc3ccc(Cl)cc3)c3occc23)c(C)c1	.	?	?	?	.	?
Cc1cc(C)cc(N(C)C(=O)C2CCN(c3oc(-c4ccco4)nc3C#N)CC2)c1	/	/	/	/	.	/
Cc1cccc(N2CCN(C(=O)c3ccc4c(c3)CCN4S(C)(=O)=O)CC2)c1C	-50.9	?	13µM	.	.	.
CCN(CC)c1ccc(/C=N/NC(=O)OC)c(O)c1	.	26µM	?	.	.	.[9.24 µM]

From PubChem
